The values that follow come from PubChem BioAssay AID372 (MTDP, 2006).

The whole screen tested about 100,000 compounds, of which about 770 (0.77%) were called active. What follows is part of a selection rich in actives, with near analogues and random picks from the rest. Unmarked numbers belong to inactive results. Rule as the data show it: active = inhibition above about 50%; inactive = the rest.

The assay concerns the target Gag-Pol polyprotein (Human immunodeficiency virus type 1 group M subtype B (isolate HXB2)) (UniProt P04585). As to the kind of experiment: RNase H inhibition, HIV 1 Gag Pol polyprotein, FRET biochemical assay, screening (AID 372). The following applies: HIV-1 RT RNase H, FRET RNA/DNA substrate fluorescence; at 10 µM; hits give high values.
On to `Nc1c2c(cc3ccccc13)C(=O)c1ccccc1C2=O`, for which the inhibition – broadly, the change of the read-out against control, counted positive when it falls – is 46%.

`O=C(O)/C=C\C(=O)N/N=C/c1ccccc1`: the inhibition was 4%.

For `CCOC(=O)/C(C#N)=C1/C=C(c2ccccc2)N=C(c2ccccc2)N1`, the inhibition was 16%.

Take `Cc1ccc(NC(=O)CN(c2ccc(Br)cc2)S(=O)(=O)c2ccccc2)cc1Cl`: the inhibition is 7%.

In the case of `COc1cc(OC)cc(C(=O)Nc2ccc(N3CCN(C(=O)c4ccccc4)CC3)cc2)c1`, the inhibition was 31%.

Turning to `O=C(Nc1ccc(Cl)cc1)Nc1ccc(-c2ccc(NC(=O)Nc3ccc(Cl)cc3)cc2)cc1`, the inhibition is 57% (active).

For `CCC1CCCCN1S(=O)(=O)c1ccc(Cl)c([N+](=O)[O-])c1` (stereo not given), the inhibition is 12%.

Take `N#C/C(=C\Nc1ccc(S(=O)(=O)Nc2nccs2)cc1)c1nc(-c2ccc(-c3ccccc3)cc2)cs1`: the inhibition was 16%.

Turning to `O=C1NC(=S)N/C1=C\c1ccc(-c2cccc([N+](=O)[O-])c2)o1`, the inhibition was 14%.

For the molecule `Cc1ccc(N(Cc2ccc(C(=O)N/N=C/c3cc(Br)c(C)o3)cc2)S(C)(=O)=O)cc1C`, the inhibition was 19%.

`Cc1c(Cl)cccc1-c1ccc(/C=N/N=C2\NC(=O)CS2)o1`: the inhibition is 55% (active).

On to `Cc1cc(Cl)ccc1NC(=O)CN(c1cccc(Br)c1)S(C)(=O)=O`, for which the inhibition is 12%.

In the case of `O=C(c1ccc(Cl)c(Cl)c1)c1ccc(N2CCCCC2)c([N+](=O)[O-])c1`, the inhibition was 19%.

Turning to `CCOC(=O)C1=C(C)N=c2s/c(=C\c3ccc(-c4cc(Cl)ccc4C)o3)c(=O)n2C1c1ccc(OC)cc1` (stereo not given), the inhibition was 15%.

Take `Cc1cccc(NC(=O)c2ncn[nH]2)c1C`: the inhibition was 0%.

Consider `COc1ccc(OCC(=O)Nc2cccc(-c3nc4ccccc4s3)c2)cc1`, for which the inhibition is 7%.

In the case of `Cc1ccc(S(=O)(=O)N(c2ccc(Br)cc2F)S(=O)(=O)c2ccc(C)cc2)cc1`, the inhibition was 16%.

As for `O=C(c1ccc(Cl)c(Cl)c1)c1ccc(N2CCOCC2)c([N+](=O)[O-])c1`, the inhibition is 54% (active).

Regarding `CCOc1ccc(C(=O)NC(=S)Nc2ccc3oc(-c4ccc(C)cc4)nc3c2)cc1Cl`, the inhibition is 10%.

Consider `Clc1cccc(NCc2ccncc2)c1`, for which the inhibition is 2%.

Consider `S=C(NCCc1ccccc1)Nc1ccc(Cl)cc1Cl`, for which the inhibition was 46%.

Take `O=c1[nH]c(-c2ccc(Br)cc2)nc2ccccc12`: the inhibition was 13%.

With `COc1ccc(C)cc1NC(=O)C(=O)NCc1cccnc1`, the inhibition is 40%.

Take `COc1ccc(-c2nc3ccccc3o2)cc1NC(=S)NC(=O)c1ccccc1C`: the inhibition was 53% (active).

As to `Cc1nc2sccn2c1-c1csc(Nc2ccc([N+](=O)[O-])cc2)n1`, the inhibition was 69% (active).

On to `C=CCOC(=O)C1=C(C)N(CC)C(=O)NC1c1ccc(Br)cc1` (stereo not given), for which the inhibition was 4%.

For `Oc1ccc(C=Nc2ccc(N=Cc3ccc(O)cc3)cc2)cc1`, the inhibition was 15%.

As for `CC(=O)c1cccc(NC(=O)c2ccc(-c3ccccc3[N+](=O)[O-])o2)c1`, the inhibition is 13%.

Consider `Cc1nn(C)c(C)c1Sc1ccc(Br)cc1`, for which the inhibition was 37%.

On to `CCOC(=O)C1=C(C)N=c2s/c(=C\c3ccc(-c4ccc(OC)cc4[N+](=O)[O-])o3)c(=O)n2C1c1ccc(C)cc1` (stereo not given), for which the inhibition was 44%.

Take `CC(c1ccccc1)c1nnc(NC(=O)Nc2ccc(Cl)cc2Cl)s1` (stereo not given): the inhibition is 36%.

Consider `O=C(Nc1ccc2oc(-c3cccc(I)c3)nc2c1)c1ccc2c(c1)OCCO2`, for which the inhibition is 56% (active).

Take `COc1ccc(/C=C(\C#N)c2nc(-c3ccc(OC)c(OC)c3)cs2)cc1O`: the inhibition is 25%.

As to `COc1ccccc1CC(=O)Nc1cccc(F)c1`, the inhibition was 0%.

In the case of `CCOC(=O)c1sc(NC(=O)Cn2nc([N+](=O)[O-])c([N+](=O)[O-])c2C)c(C(=O)OCC)c1C`, the inhibition is 6%.

With `CCOc1ccccc1N(CC(=O)N/N=C(\C)c1cccc(Br)c1)S(C)(=O)=O`, the inhibition was 66% (active).

Take `Cc1cc(C)c2oc(-c3ccc(C)c(NC(=O)COc4cccc(C)c4C)c3)nc2c1`: the inhibition is 0%.

Regarding `COC(=O)c1cc(NC(=O)c2ccc(-c3ccccc3[N+](=O)[O-])o2)cc(C(=O)OC)c1`, the inhibition is 45%.

Take `COc1cc(OC)c(/C=C2\C(=O)NC(=S)N(c3ccc(C)cc3)C2=O)cc1Br`: the inhibition was 4%.

Take `CC(=O)N1CCN(C2=NC(=O)/C(=C/c3ccc(O)cc3)S2)CC1`: the inhibition is 10%.

Turning to `O=C(Nc1ccc(NC(=O)c2sc3ccccc3c2Cl)cc1)c1ccccc1`, the inhibition is 53% (active).

Take `CCOC(=O)C(CCCCCOc1ccccc1C(C)(C)C)C(=O)OCC`: the inhibition was 20%.

Regarding `O=C1OC(c2ccccc2)=C/C1=C/c1ccc(Cl)cc1`, the inhibition is 7%.

Turning to `COc1ccc(-n2sc3c(c2=S)-c2ccc(OC)cc2NC3(C)C)cc1`, the inhibition is 15%.

As to `CCOc1ccc(N(CC(=O)Nc2cccc(Br)c2)S(C)(=O)=O)cc1`, the inhibition was 12%.

Take `O=C(Oc1ccc(Cl)cc1)c1ccc(Cl)cc1`: the inhibition is 11%.

Take `O=C(Nc1ccc2ccccc2c1)c1ccccc1Cl`: the inhibition is 3%.

For the molecule `CCOC(=O)COc1ccc(/C=C2\C(=O)NC(=S)N(c3ccc(OCC)cc3)C2=O)cc1OC`, the inhibition was 9%.

`O=C(Nc1nnc(Cc2ccccc2F)s1)Nc1ccc(Cl)cc1Cl`: the inhibition was 18%.

`CC1=NN(c2ccc(C)cc2)C(=O)/C1=C/c1ccc(-c2ccc(Cl)c(C(=O)O)c2)o1`: the inhibition was 24%.

Turning to `Cc1cc(Cl)ccc1OCC(=O)Nc1ccccc1C(N)=O`, the inhibition is 7%.

For `Cc1c(CCNC(=O)c2ccccc2F)c2ccccc2n1Cc1ccccc1`, the inhibition was 28%.

With `CCOc1ccc(C(=O)Nc2ccc(-c3nc4ccc(C)cc4o3)cc2)cc1Cl`, the inhibition is 59% (active).

As to `COc1ccc(CCNC(=O)COc2ccccc2OC)cc1OC`, the inhibition is 1%.

As to `Cc1ccc(NC(=O)C2CC(=O)N(c3ccc(Br)cc3)C2)cc1Cl` (stereo not given), the inhibition was 5%.

In the case of `CCOc1cc(/C=C(\C#N)c2nc3ccccc3s2)ccc1O`, the inhibition was 16%.

As for `O=[N+]([O-])c1ccc(N/N=C/c2ccc(O)c(Br)c2)cc1`, the inhibition is 50% (active).

Turning to `COc1cc(C=O)ccc1OCCOc1cccc(C)c1C`, the inhibition is 12%.

In the case of `COc1ccc(C)cc1NC(=O)COc1cccc2ccccc12`, the inhibition was 21%.

Take `O=C(N/N=C/c1c[nH]c2ccccc12)c1cc(O)cc(O)c1`: the inhibition was 8%.

With `CC(=O)c1ccc(NC(=S)Nc2ccc3nccnc3c2)cc1`, the inhibition was 10%.

As to `CC(C)c1ccc(/C=C/C(=O)NC(=S)Nc2ccc(S(=O)(=O)N=C(N)N)cc2)cc1`, the inhibition was 41%.

As to `COc1ccc(/C=N/NC(=O)c2ccn[nH]2)cc1COc1ccc(Cl)cc1Cl`, the inhibition was 5%.

Consider `Cc1ccc(N=C(NO)C(=Nc2ccc(C)c(C)c2)NO)cc1C`, for which the inhibition is 23%.

As for `CCOC(=O)c1sc(NC(=O)/C=C/c2cccc([N+](=O)[O-])c2)nc1C`, the inhibition was 6%.

Turning to `COc1ccc(CN2CCN(Cc3ccccc3C(F)(F)F)CC2)cc1Br`, the inhibition was 4%.

Take `O=C1/C(=C/c2ccc(O)c([N+](=O)[O-])c2)SC(=S)N1Cc1ccccc1`: the inhibition was 23%.

Consider `O=C(NCc1ccccn1)Nc1ccc(Cl)c(Cl)c1`, for which the inhibition is 9%.

As to `COc1ccc(-n2nnnc2SCC(=O)Nc2c(C)cc(C)cc2C)cc1`, the inhibition was 12%.

In the case of `N#C/C(=C\c1cn(CC(=O)Nc2ccccc2)c2ccccc12)C(=O)Nc1ccccc1`, the inhibition was 0%.

As to `CCN1CCN(CC(=O)N/N=C/c2ccccc2)CC1`, the inhibition was 8%.

With `Cc1sc2nc(-c3ccc(Br)cc3)[nH]c(=O)c2c1C`, the inhibition is 8%.

Take `CC(NC(=O)CSc1nnc(-c2cccc(F)c2)n1-c1ccccc1)c1ccccc1` (stereo not given): the inhibition was 15%.

Turning to `COc1ccc(-c2nc3ccc(Cc4ccc5nc(-c6ccc(OC)cc6)c(-c6ccc(OC)cc6)nc5c4)cc3nc2-c2ccc(OC)cc2)cc1`, the inhibition was 55% (active).

Take `COc1cc(C(=O)NCc2ccc(C(=O)O)cc2)cc(OC)c1OC`: the inhibition is 7%.

Consider `CC1=NN(c2ccc(S(N)(=O)=O)cc2)C(=O)/C1=C\c1ccc(-c2ccc([N+](=O)[O-])cc2)o1`, for which the inhibition is 63% (active).

With `COc1cc(C(=S)N2CCCCC2)ccc1O`, the inhibition was 0%.

Consider `Cc1ccc(C(=O)NC(=S)Nc2cc(Cl)c(Cl)cc2Cl)cc1`, for which the inhibition is 40%.

On to `O=C1NC(=S)N(c2ccccc2)C(=O)/C1=C\C=C\c1ccccc1[N+](=O)[O-]`, for which the inhibition was 16%.

On to `Cc1cc2nn(-c3ccc(Cl)cc3)nc2cc1NC(=O)c1ccc([N+](=O)[O-])cc1Cl`, for which the inhibition is 50% (active).

With `O=C(Nc1ccc2c(c1)C(=O)c1ccccc1C2=O)c1cccc(Cl)c1`, the inhibition is 60% (active).

For the molecule `CCCCNCCCCCCOc1ccc(Cl)cc1Cl`, the inhibition is 10%.

For `O=C(NC(=S)Nc1ccc(-c2nc3cc(Cl)ccc3o2)cc1)c1ccc(F)cc1`, the inhibition is 8%.

As to `CCOC(=O)c1c(NC(=O)Cc2ccc(Cl)cc2)sc(C(=O)Nc2ccccc2OC)c1C`, the inhibition is 0%.

With `c1ccc(-c2ccc(Oc3cc(-n4cccn4)ncn3)cc2)cc1`, the inhibition is 11%.

With `C=CCc1cccc2cc(C(=O)Nc3ccc(C)c(Cl)c3)c(=O)oc12`, the inhibition is 0%.

In the case of `COc1cc(/C=C2\NC(=S)NC2=O)ccc1OCc1c(C)no[n+]1[O-]`, the inhibition was 53% (active).

As for `COc1ccc2c(c1)C1C=CCC1C(C(=O)O)N2` (stereo not given), the inhibition is 25%.

As to `CCOc1cccc(C(=O)NC(=S)Nc2ccc(-c3nc4cc(CC)ccc4o3)cc2)c1`, the inhibition was 5%.

As for `COc1ccccc1CNC(=O)c1cccc(N(C)C)c1`, the inhibition was 56% (active).

As to `COc1ccc(NC(=O)/C(C#N)=C\c2cn(CC(=O)O)c3ccccc23)cc1`, the inhibition was 0%.

For the molecule `O=C(CN1C(=O)c2cccc3cccc(c23)C1=O)OCc1ccc2c(c1)OCO2`, the inhibition is 53% (active).

With `O=C(NC(=S)Nc1ccc(O)c(-c2nc3ccccc3o2)c1)c1ccc(F)cc1`, the inhibition was 56% (active).

For `O=[N+]([O-])c1ccc(N/N=C/c2ccc(O)c(O)c2)cc1`, the inhibition was 57% (active).

Consider `Cc1cc(NC(=O)CSc2nnc3c4ccccc4n(C)c3n2)no1`, for which the inhibition was 4%.
